Hit rate of the full screen: of about 310,000 compounds, about 14,000 (4.5%) showed an effect of 50% or more. The effect is printed as a negative number. Shown is part of a subset that was picked to be rich in strong results.
Molecular target: human ether-à-go-go-related gene (hERG) potassium channel (human, UniProt Q12809)
Test: primary screen, population patch clamp on CHO cells stably expressing hERG; higher = less effect of the substance
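Also: peak tail current of the secondary pulse compared with the same well before compound.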

Chain of human ether-à-go-go-related gene (hERG) potassium channel (Q12809 whole entry, looked up): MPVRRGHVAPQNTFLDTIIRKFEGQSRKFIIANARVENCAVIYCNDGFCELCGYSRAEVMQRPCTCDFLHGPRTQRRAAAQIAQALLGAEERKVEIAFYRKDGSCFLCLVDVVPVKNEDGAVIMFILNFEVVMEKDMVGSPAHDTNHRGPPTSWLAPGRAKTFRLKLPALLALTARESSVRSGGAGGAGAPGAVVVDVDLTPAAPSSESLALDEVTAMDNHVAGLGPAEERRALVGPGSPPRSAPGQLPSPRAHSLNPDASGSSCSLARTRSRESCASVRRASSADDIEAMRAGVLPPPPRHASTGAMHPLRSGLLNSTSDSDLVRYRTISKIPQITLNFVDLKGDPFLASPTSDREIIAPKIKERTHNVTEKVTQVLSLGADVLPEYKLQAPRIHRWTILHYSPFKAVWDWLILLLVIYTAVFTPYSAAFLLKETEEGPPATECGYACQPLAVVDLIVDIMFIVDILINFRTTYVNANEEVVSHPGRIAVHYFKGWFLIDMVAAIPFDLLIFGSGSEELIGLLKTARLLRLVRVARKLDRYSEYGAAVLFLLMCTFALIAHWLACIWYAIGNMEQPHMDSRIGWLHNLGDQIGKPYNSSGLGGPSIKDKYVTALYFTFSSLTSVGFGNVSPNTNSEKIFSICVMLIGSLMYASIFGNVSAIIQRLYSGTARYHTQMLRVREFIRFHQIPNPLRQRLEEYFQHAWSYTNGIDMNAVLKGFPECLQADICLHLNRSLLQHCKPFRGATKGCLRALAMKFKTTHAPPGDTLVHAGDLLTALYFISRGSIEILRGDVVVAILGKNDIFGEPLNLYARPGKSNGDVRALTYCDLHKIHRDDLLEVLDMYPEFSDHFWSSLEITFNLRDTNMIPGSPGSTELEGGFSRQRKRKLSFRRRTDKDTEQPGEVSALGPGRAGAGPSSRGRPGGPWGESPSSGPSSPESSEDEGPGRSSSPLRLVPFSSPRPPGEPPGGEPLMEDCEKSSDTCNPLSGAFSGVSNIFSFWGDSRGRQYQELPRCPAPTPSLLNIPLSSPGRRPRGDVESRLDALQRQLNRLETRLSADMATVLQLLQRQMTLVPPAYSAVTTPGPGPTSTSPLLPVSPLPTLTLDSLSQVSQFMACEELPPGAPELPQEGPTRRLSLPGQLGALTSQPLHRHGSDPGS

Row | SMILES | hERG current change (%, negative = inhibition) at 10uM [%]
1 | CC(C)(C)OC(=O)N1CCOCCOCCN(C(=O)OC(C)(C)C)CCOCCOCC1 | 7
2 | COc1ccc(S(=O)(=O)N2CCN(CC(O)COc3ccc(C#N)cc3)CC2)cc1OC (centres unmarked) | -46.9
3 | CCOC(=O)C1CCN(C(=O)C2CCCN(S(=O)(=O)c3ccc(OCC)c(Cl)c3)C2)CC1 (centres unmarked) | -40.8
4 | Cc1ccc(NC(=O)C2CC(=O)Nc3nncn32)cc1 (centres unmarked) | 14.4
5 | O=C(c1cccc(OC2CCN(C3CCCC3)CC2)c1)N1CCCCCCC1 | -36
6 | CCN1CCN(C(CNS(=O)(=O)c2ccc(F)cc2)c2cccnc2)CC1 (centres unmarked) | -20.5
7 | Cn1c(O)c(N=NC(=O)Cn2c(C(F)(F)F)nc3ccccc32)c2ccccc21 | 6.02
8 | CC1(C)CC(C(CC(=O)O)c2ccccc2)CCO1 (centres unmarked) | 28.9
9 | COc1ccc(C(=O)NCc2nnc(SCCOc3ccccc3)n2C)cc1 | -15.5
10 | CN(C)c1ccc(-c2nc3ccccc3n2C)cc1 | -49.9
11 | CCOC(=O)C1(CCc2ccccc2)CCN(Cc2nccn2CC)CC1 | -66.2
12 | C=CCN1C(=O)NC(c2ccc(OC)cc2)(C(F)(F)F)S/C1=C(\C#N)c1nnc(N2CCOCC2)n1-c1ccccc1 (centres unmarked) | -62.4
13 | O=C(Nc1cccc(F)c1)N1C2CCC1CC(O)(c1cccnc1)C2 (centres unmarked) | 24.1
14 | CCOc1ccc(C(=O)NC2CCN(C(=O)Nc3ccc(F)cc3)CC2)cc1 | 0.481
15 | CC1CCN(S(=O)(=O)c2ccc3c(c2)NC(=O)CS3)CC1 | -52.2
16 | O=S(=O)(Nc1nc(-c2ccccc2)cs1)c1cc(Cl)ccc1Cl | 18.3
17 | O=C(Nc1ncccc1O)c1ccc2c(c1)OCO2 | 3.08
18 | COc1ccc(C(CC(=O)O)NC(=O)COc2cc(C)ccc2C)cc1OC (centres unmarked) | 21.2
19 | Cc1ccc(C)c(NC(=O)COc2cccc3c2CCN(Cc2ccccc2)C3=O)c1 | -10.1
20 | CCOc1ccccc1CNC(=O)CCNS(=O)(=O)c1ccc2[nH]c(=O)oc2c1 | -2.89
21 | CCCCN(CCCC)CC(O)COc1ccccc1Br.Cl (centres unmarked) | -40.6
22 | O=C(Nc1ccc(F)cc1)C1CCN(C(=O)c2ccc(F)cc2)CC1 | -37.4
23 | CCOc1cc(N2CCOCC2)c(OCC)cc1NC(=O)CN1C(=O)NC(Cc2ccccc2)C1=O (centres unmarked) | -25.5
24 | COc1ccc2nc(C)cc(N3CCOCC3)c2c1 | -14.6
25 | Cc1ccc(NC(=O)CCSc2nnc(-c3ccco3)o2)cc1 | 9.02
26 | COc1ccc2c(c1)c(=O)c(C(=O)c1ccccc1)cn2Cc1ccccc1 | -71.8
